Test results published in the antibiotic and cytotoxicity screens of Wong et al. (2023).
The whole screen tested about 39,000 compounds, of which about 3,300 (8.5%) were called active. Only a selection was taken, and actives are over-represented in it overall.

Test system: HepG2
Assay: cytotoxicity call (relative viability < 0.9)
Details: 10 µM

| Compound | cytotoxicity call |
| --- | --- |
| C[C@H]1CN([C@@H](C)CO)C(=O)Cc2cc(NC(=O)Nc3cccc4ccccc34)ccc2O[C@H]1CN(C)S(=O)(=O)c1cccs1 | inactive |
| COc1ccc(NC(=O)N(C)C[C@@H]2OCCCC[C@@H](C)Oc3ccc(NC(=O)NC4CCCCC4)cc3C(=O)N([C@@H](C)CO)C[C@@H]2C)cc1 | inactive |
| C[C@@H]1CN([C@H](C)CO)C(=O)c2cc(NS(=O)(=O)c3cccs3)ccc2O[C@@H](C)CCCCO[C@@H]1CN(C)S(=O)(=O)c1ccc(Cl)cc1 | active |
| C[C@H]1CN([C@@H](C)CO)C(=O)CCCn2nncc2CO[C@@H]1CN(C)C(=O)c1cc(-c2ccccc2)on1 | inactive |
| C[C@@H]1CN([C@H](C)CO)C(=O)Cc2cc(NC(=O)CCCCCC(=O)Nc3ccccc3N)ccc2O[C@H]1CN(C)Cc1ccc(C(F)(F)F)cc1 | inactive |
| C[C@@H]1CN([C@@H](C)CO)C(=O)Cc2cc(NC(=O)Nc3ccc(C(F)(F)F)cc3)ccc2O[C@@H]1CN(C)S(C)(=O)=O | inactive |
| C[C@@H]1CCCCO[C@H](CN(C)C(=O)C2CCCCC2)[C@@H](C)CN([C@H](C)CO)C(=O)c2cc(NC(=O)C3CCCCC3)ccc2O1 | inactive |
| COc1ccc(NC(=O)Nc2ccc3c(c2)C(=O)N([C@H](C)CO)C[C@@H](C)[C@H](CN(C)Cc2ccc(C(F)(F)F)cc2)O3)cc1 | active |
| COc1ccc(S(=O)(=O)Nc2ccc3c(c2)CC(=O)N([C@H](C)CO)C[C@H](C)[C@H](CN(C)S(=O)(=O)c2ccc(C)cc2)O3)cc1 | inactive |
| Cc1ccc(Oc2nnc(-c3cccs3)c3ccccc23)cc1 | inactive |
| OCC1OC(OC2C(O)C(CO)OC2(CO)OC2OC(CO)C(O)C(O)C2O)C(O)C(O)C1O (stereo not drawn) | inactive |
| C[C@@H]1CN([C@H](C)CO)C(=O)c2cc(NC(=O)Nc3ccccc3)ccc2O[C@@H](C)CCCCO[C@@H]1CN(C)Cc1ccccc1 | active |
| O=C1NC(=O)[C@@]2(CC[C@H](C(=O)O)C2)N1 | inactive |
| C[C@@H]1CCCCO[C@@H](CN(C)C(=O)Nc2cccc3ccccc23)[C@H](C)CN([C@@H](C)CO)C(=O)c2cc(NC(=O)c3ccccc3)ccc2O1 | active |
| C[C@H](CO)N1C[C@H](C)[C@H](CN(C)Cc2ccncc2)Oc2c(NS(=O)(=O)c3ccc(F)cc3)cccc2C1=O | inactive |
| C[C@@H]1CCCCO[C@@H](CN(C)Cc2ccccc2)[C@@H](C)CN([C@@H](C)CO)C(=O)c2cc(NC(=O)Nc3ccc(C(F)(F)F)cc3)ccc2O1 | active |
| O=C(CS)NCCCCCCNC(=O)[C@@H]1C[C@@H]2C(=O)N[C@@H](Cc3ccccc3)C(=O)N2[C@@H]1c1ccc(O)cc1 | inactive |
| CCS(=O)(=O)N1Cc2nccn2C[C@H](Cn2ncccc2=O)C1 | inactive |
| Cc1noc(C)c1NC(=O)Nc1ccc2c(c1)C(=O)N([C@H](C)CO)C[C@@H](C)[C@H](CN(C)Cc1ccccc1)OCCCC[C@H](C)O2 | inactive |
| Cc1ccc(S(=O)(=O)N(C)C[C@H]2Oc3ccc(NC(=O)CCCN(C)C)cc3C(=O)N([C@@H](C)CO)C[C@@H]2C)cc1 | inactive |
| C[C@@H]1CN([C@@H](C)CO)C(=O)c2cc(NC(=O)Nc3ccc(C(F)(F)F)cc3)ccc2O[C@@H](C)CCCCO[C@@H]1CN(C)C | inactive |
| O=C(NC[C@@H](O)CO)c1c(I)c(C(=O)NC[C@@H](O)CO)c(I)c(N(CCO)C(=O)CO)c1I | inactive |
| C[C@H](CO)N1C[C@H](C)[C@H](CN(C)C(=O)Nc2ccccc2C(F)(F)F)OCc2cn(nn2)CCCC1=O | inactive |

| Compound | cytotoxicity call |
| --- | --- |
| C[C@@H]1CN([C@@H](C)CO)C(=O)c2cc(NC(=O)Nc3ccc(C(F)(F)F)cc3)ccc2O[C@@H](C)CCCCO[C@@H]1CN(C)S(=O)(=O)c1cccs1 | inactive |
| C[C@H]1CN([C@@H](C)CO)C(=O)c2cc(NC(=O)Nc3ccc(C(F)(F)F)cc3)ccc2O[C@H]1CN(C)Cc1ccc(C(=O)Nc2ccccc2N)cc1 | inactive |
| Cc1noc(C)c1S(=O)(=O)N(C)C[C@@H]1Oc2ccc(NS(=O)(=O)c3ccccc3)cc2C(=O)N([C@H](C)CO)C[C@@H]1C | inactive |
| Cc1noc(C)c1NC(=O)N(C)C[C@@H]1Oc2ccc(NS(=O)(=O)c3ccccc3)cc2C(=O)N([C@H](C)CO)C[C@@H]1C | inactive |
| Cc1ccccc1S(=O)(=O)N1C[C@H](O)COC[C@@H]2O[C@H](CC(=O)N3CCC(Cc4ccccc4)CC3)CC[C@H]21 | inactive |
| C[C@H](CO)N1C[C@H](C)[C@H](CN(C)Cc2ccccc2)Oc2ccc(NC(=O)CCCN(C)C)cc2C1=O | inactive |
| COc1ccc(S(=O)(=O)N(C)C[C@@H]2OCCCC[C@H](C)Oc3ccc(NS(=O)(=O)c4ccc(Cl)cc4)cc3C(=O)N([C@H](C)CO)C[C@@H]2C)cc1 | active |
| C[C@@H]1CCCCO[C@@H](CN(C)C(=O)Nc2ccc3c(c2)OCO3)[C@@H](C)CN([C@H](C)CO)C(=O)c2cc(NC(=O)Nc3ccccc3)ccc2O1 | inactive |
| CCCNC(=O)N1C[C@]2(CCN(CC2)S(=O)(=O)c2ccc(cc2)OC)c2c(n(c3cc(ccc23)OC)C)[C@H]1CO | inactive |
| CCCNC(=O)N1C[C@@H](O)COC[C@H]2O[C@@H](CC(=O)N3CCOCC3)CC[C@@H]21 | inactive |
| OCCN1CCN(c2ncnc3c2ncn3[C@H]2CN(Cc3cccc(C(F)(F)F)c3)C[C@@H](CO)O2)CC1 | inactive |
| CCCC(=O)Nc1ccc2c(c1)C(=O)N(C)C[C@H](OC)[C@H](C)CN(Cc1ccc(-c3ccccn3)cc1)[C@@H](C)CO2 | inactive |
| C[C@H]1CN([C@@H](C)CO)C(=O)Cc2cc(NC(=O)c3ccncc3)ccc2O[C@H]1CN(C)Cc1ccc(Oc2ccccc2)cc1 | inactive |
| O=C1O[C@@H](c2ccccc2)[C@@H](c2ccccc2)N2[C@@H](c3ccc(O)cc3)[C@]3(C(=O)Nc4ccccc43)[C@@H](C(=O)Nc3nc4ccccc4s3)[C@H]12 | inactive |
| Cc1ccc(O)c(C(C)(C)C)c1 | inactive |
| COc1cc(C[C@H]2CO[C@H](c3ccc(O)c(OC)c3)[C@@H]2CO[C@H]2O[C@@H](CO)[C@@H](O)[C@@H](O)[C@@H]2O)ccc1O | active |
| COc1ccccc1C#Cc1ccc2c(c1)O[C@H](CN(C)Cc1cccnc1)[C@H](C)CN([C@@H](C)CO)S2(=O)=O | inactive |
| C[C@@H]1CN([C@@H](C)CO)C(=O)c2cccc(NC(=O)CCCCCC(=O)Nc3ccccc3N)c2O[C@@H]1CN(C)Cc1ccc(Cl)c(Cl)c1 | inactive |
| C[C@@H]1CN([C@H](C)CO)C(=O)Cc2cc(NC(=O)Nc3ccc(C(F)(F)F)cc3)ccc2O[C@@H]1CN(C)Cc1ccc(C(F)(F)F)cc1 | active |
| C[C@H](CO)N1C[C@H](C)[C@H](CN(C)Cc2ccc(C(F)(F)F)cc2)OCCCC[C@H](C)Oc2ccc(NC(=O)CCCN(C)C)cc2C1=O | active |
| Cc1noc(C)c1NC(=O)N(C)C[C@H]1Oc2c(NS(=O)(=O)c3c(C)noc3C)cccc2C(=O)N([C@@H](C)CO)C[C@H]1C | inactive |
| C[C@@H]1CCCCO[C@H](CN(C)C(=O)Nc2cccc3ccccc23)[C@@H](C)CN([C@H](C)CO)C(=O)c2cc(N(C)C)ccc2O1 | inactive |
| C[C@H](CO)N1C[C@H](C)[C@H](CN(C)C(=O)c2ccccc2)OCCCC[C@H](C)Oc2ccc(NC(=O)c3ccccc3)cc2C1=O | inactive |

| Compound | cytotoxicity call |
| --- | --- |
| CC(C)(C)CC(C)(C)c1ccc(O)c(Cc2ccc(Cl)cc2Cl)c1 | active |
| C[C@@H]1CCCCO[C@H](CN(C)Cc2ccc(C(F)(F)F)cc2)[C@@H](C)CN([C@H](C)CO)C(=O)c2cc(NC(=O)C3CCCCC3)ccc2O1 | active |
| Cl.O=C1CN2Cc3c(ccc(Cl)c3Cl)N=C2N1 | active |
| C[C@@H]1CCCCO[C@@H](CN(C)S(=O)(=O)c2cn(C)cn2)[C@H](C)CN([C@H](C)CO)C(=O)c2cc(NC(=O)Nc3cccc4ccccc34)ccc2O1 | inactive |
| CCS(=O)(=O)N1CC[C@]2(CC1)CN([C@@H](CO)c1c2c2ccc(cc2n1C)OC)S(=O)(=O)c1ccccc1 | inactive |
| COc1ccc(C#Cc2ccc([C@H]3[C@@H](CO)N4CCCCN(S(=O)(=O)c5cn(C)cn5)C[C@H]34)cc2)cc1 | inactive |
| C[C@@H]1CCCCO[C@H](CN(C)C(=O)C2CCCCC2)[C@@H](C)CN([C@@H](C)CO)C(=O)c2cc(NC(=O)Cc3ccccc3)ccc2O1 | inactive |
| O=C(Nc1ccc2c(c1)[C@@H]1C[C@@H](CC(=O)N3CCc4ccccc4C3)O[C@H](CO)[C@@H]1O2)C1CCOCC1 | inactive |
| COc1ccc(S(=O)(=O)Nc2ccc3c(c2)C(=O)N([C@H](C)CO)C[C@H](C)[C@@H](CN(C)C(=O)Nc2cccc4ccccc24)O3)cc1 | inactive |
| C[C@H]1CN([C@@H](C)CO)C(=O)Cc2cc(NC(=O)c3ccncc3)ccc2O[C@@H]1CN(C)Cc1ccc(Oc2ccccc2)cc1 | inactive |
| C[C@@H]1CN([C@H](C)CO)C(=O)c2cccc(NC(=O)Nc3ccc(F)cc3)c2O[C@@H]1CN(C)Cc1ccc(C(=O)Nc2ccccc2N)cc1 | inactive |
| COc1ccc(CN(C)C[C@@H]2Oc3ccc(NC(=O)CCN4CCOCC4)cc3C(=O)N([C@@H](C)CO)C[C@H]2C)cc1 | inactive |
| NC(=O)NCC#Cc1ccc2c(c1)[C@]1(C(=O)N2)[C@H](c2ccccc2OCCO)N2[C@H](c3ccccc3)[C@H](c3ccccc3)OC(=O)[C@H]2[C@@H]1C(=O)O | inactive |
| COc1ccc(CN(C)C[C@@H]2OCCCC[C@@H](C)Oc3ccc(NC(=O)Nc4ccccc4)cc3C(=O)N([C@@H](C)CO)C[C@@H]2C)cc1 | inactive |
| C[C@@H]1CCCCO[C@@H](CN(C)Cc2ccc(C(=O)Nc3ccccc3N)cc2)[C@H](C)CN([C@H](C)CO)C(=O)c2cc(N(C)C)ccc2O1 | active |
| C[C@@H]1CN([C@@H](C)CO)C(=O)c2cccc(NC(=O)Nc3ccc(C(F)(F)F)cc3)c2O[C@@H]1CN(C)Cc1ccc(-c2ccccc2)cc1 | inactive |
| O=C(O)c1ccccn1 | inactive |
| COCCOC(=O)N1C(=O)[C@@]2(c3cc(C#CCC(C(=O)OC)C(=O)OC)ccc31)[C@H](C(=O)Nc1nc3ccccc3s1)[C@H]1C(=O)O[C@H](c3ccccc3)[C@H](c3ccccc3)N1[C@@H]2c1ccccc1OCCO | inactive |
| COCC(=O)N1CC(=O)N2[C@H](CO)[C@@H](c3ccc(C#Cc4cccnc4)cc3)[C@H]2C1 | inactive |
| C[C@@H]1CN([C@H](C)CO)C(=O)c2cc(NC(=O)CCCN(C)C)ccc2O[C@@H](C)CCCCO[C@H]1CN(C)Cc1ccc(C(F)(F)F)cc1 | inactive |
| C[C@@H]1CCCCO[C@@H](CN(C)C(=O)Nc2cccc3ccccc23)[C@H](C)CN([C@H](C)CO)C(=O)c2cc(NS(=O)(=O)c3ccc(F)cc3)ccc2O1 | active |
| COc1ccc(CN(C)C[C@H]2OCCCC[C@H](C)Oc3ccc(NS(=O)(=O)c4ccc(F)cc4)cc3C(=O)N([C@H](C)CO)C[C@@H]2C)cc1 | inactive |
